Assay results from the supplement of paper PMC10338343.
± gives the standard deviation.

Each sequence was assayed on EfPiwi piRISC loaded with L1MC piRNA (26 nt) (assay: pre-steady-state target cleavage rate (min^-1); auxiliary factor: 500 nM Ephydatia muelleri Gtsf1; guide: L1MC piRNA 5'p-UAACUAAAUACUAUGCAAGCUGUAGG; MIWI and MILI are mouse PIWI proteins and EfPiwi is from a freshwater sponge; tags in brackets are library labels; higher = faster piRNA-guided slicing of the target).
Summary of the method: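 Cleave-'n-Seq reactions paired 0.1 nM transcribed, DNA-blocked target RNA library with 1 nM active affinity-purified piRISC holding one synthetic guide, plus or minus 500 nM GTSF1 partner protein, in HEPES–potassium acetate buffer at 33 °C for 0–8 or 0–960 min. After sequencing of uncleaved targets and normalisation to depth and weakly complementary targets, the pre-steady-state cleavage rate was taken from a burst-and-steady-state fit. Three trials were pooled, and k3 was capped at 0.0001 min^-1.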
UCCUGCUACAGCUUGCAUAGUAAUUUCAAA was tested, and the “pre-steady-state target cleavage rate” value was 0.00378 ± 0.0027. For UCCUGGAUCAGCUUGCAUAGUACUUUAGUUA, the “pre-steady-state target cleavage rate” value was 0.00735 ± 0.0023. In the case of UCCUGGAUGUGCUUGCAUAGUAUUGUAGUUA, the “pre-steady-state target cleavage rate” value is reported as 0.00579 ± 0.0041. For “UCCUCCUACAGCUUGCAUAGUAUUUAGUUG [g2:g26:cont:t1G]”, the “pre-steady-state target cleavage rate” value was 0.00723 ± 0.0029. For UCCUGGUACAGCUUGCAUAAUAUUUAGUUA, the “pre-steady-state target cleavage rate” value was 0.00307 ± 0.0027. In the case of UCCUGCUCAGCUUGCAUAGUAUUUAGUUA, the “pre-steady-state target cleavage rate” value is reported as 0.065 ± 0.015. In the case of UCCUGGUACAGCUUGCAUAGAAUUUAGAAA, the “pre-steady-state target cleavage rate” value is reported as 0.00253 ± 0.0021. For UCCUGGAUGUCGAAGCUUAGUAUUUACUUA, the “pre-steady-state target cleavage rate” value was less than 0.0001. With UCCUGCAUCAGCUUGCAUAGUAUUUAGUAA the “pre-steady-state target cleavage rate” value was 0.00847 ± 0.0021. UCCUGGAACAGCUUGCAUAGUAAUUAGUUA was tested, and the “pre-steady-state target cleavage rate” value was 0.00814 ± 0.0027. With UCCUGGAUGUCGAACCAUCGUAUUUAGUUA the “pre-steady-state target cleavage rate” value was less than 0.0001. For UCCUGGAUGUCGAACGUUAGUAUCUAGUUA, the “pre-steady-state target cleavage rate” value was less than 0.0001. For UCCUCCUACAGCUAGCUUAGUAUUUAGUUA, the “pre-steady-state target cleavage rate” value was 0.00997 ± 0.0038. With UCCUGCUACAGCUUGCAUAGUAAUUAGAUA the “pre-steady-state target cleavage rate” value was 0.00345 ± 0.0018. UCCUGGAACUGCUUGCAUAGUAUAUAGUUA was tested, and the “pre-steady-state target cleavage rate” value was 0.0584 ± 0.021. UCCUGGAACUGCUUGCUUAGUAUUUAGUUA was tested, and the “pre-steady-state target cleavage rate” value was 0.00646 ± 0.0033. In the case of UCCUGCUACAGCUUGCUUAGUAUUUUCAAA, the “pre-steady-state target cleavage rate” value is reported as 0.00321 ± 0.003. UCCUGGAUGUCGUUCGCAUAGUAUUUAGUUA was tested, and the “pre-steady-state target cleavage rate” value was 0.00486 ± 0.0031. For UCCUCCUACAGCUUGCAUAGUAUUUUCAAA, the “pre-steady-state target cleavage rate” value was 0.00383 ± 0.0027. In the case of UCCUGGAUGUCCGUUGCAUAGUAUUUAGUUA, the “pre-steady-state target cleavage rate” value is reported as 0.00412 ± 0.0033. With UCCUGGAUGUCGAACGUAUCUAUUUAGUAA the “pre-steady-state target cleavage rate” value was less than 0.0001. For UCCUGGAUCAGCUUGCAUAGUAUUUAGGUUA, the “pre-steady-state target cleavage rate” value was 0.00516 ± 0.0024. With UCCUCCUACAGCUUGCAUAGUAUUUUCAUA the “pre-steady-state target cleavage rate” value was 0.00665 ± 0.0037. In the case of UCCUGGAUGUCGAACCAUAGCUAUUUAGUUA, the “pre-steady-state target cleavage rate” value is reported as less than 0.0001. In the case of UCCUGGAUGUCGAACGUUAGUAUUAAGUAA, the “pre-steady-state target cleavage rate” value is reported as less than 0.0001. For UCCUGGAUGAGCUUGCAUAGUAUUUUCUAA, the “pre-steady-state target cleavage rate” value was 0.00391 ± 0.0026. With UCCUCCUACAGCUUGCGAUAGUAUUUAGUUA the “pre-steady-state target cleavage rate” value was 0.00839 ± 0.0023. With UCCUCCAACAGCUUGCAAAGUAUUUAGUUA the “pre-steady-state target cleavage rate” value was 0.0132 ± 0.0038. In the case of UCCUGCUACAAGCUUGCAUAGUAUUUAGUUA, the “pre-steady-state target cleavage rate” value is reported as 0.00475 ± 0.0013. For UCCUGGAUGUCGAACCAUAGUAUUUACGUUA, the “pre-steady-state target cleavage rate” value was less than 0.0001. In the case of UCCUGGUACAGCUUGCAUAGUAUAAUGUUA, the “pre-steady-state target cleavage rate” value is reported as 0.00312 ± 0.0026. For UCCUGGAUCAGCAUUGCAUAGUAUUUAGUUA, the “pre-steady-state target cleavage rate” value was 0.0605 ± 0.015. For UCCUGGUUCAGCUUCCAUAGUAUUUAGUUA, the “pre-steady-state target cleavage rate” value was 0.00303 ± 0.0021. With UCCUGGAUGUCGAAGGAUACUAUUUAGUUA the “pre-steady-state target cleavage rate” value was less than 0.0001. UCCUGGUACAGCGUGCAUAGUAUUUAGUUA was tested, and the “pre-steady-state target cleavage rate” value was 0.0121 ± 0.004. “UCCUGGAUGUCGAACGUAUCUAUUUAGAAA [g4:g10:cont:t1A]” was tested, and the “pre-steady-state target cleavage rate” value was less than 0.0001. In the case of UCCUCCUACAGCUUGAAUAGUAUUUAGUUA, the “pre-steady-state target cleavage rate” value is reported as 0.0651 ± 0.017. With UCCUGGAUGUCGAACGUAUGUCUUUAGUUA the “pre-steady-state target cleavage rate” value was less than 0.0001. UCCUGCUACAGCUUGCAUAGAAUUUAGUUA was tested, and the “pre-steady-state target cleavage rate” value was 0.00582 ± 0.0022. For UCCUGGAUGUCGAACGUAAGUAUUUAAUUA, the “pre-steady-state target cleavage rate” value was less than 0.0001.
